# Reference: the supplement of paper PMC4022240
# ± gives the standard deviation.
# T1: HaloTag-ATRX ADD domain (163-292)
# T1 chain: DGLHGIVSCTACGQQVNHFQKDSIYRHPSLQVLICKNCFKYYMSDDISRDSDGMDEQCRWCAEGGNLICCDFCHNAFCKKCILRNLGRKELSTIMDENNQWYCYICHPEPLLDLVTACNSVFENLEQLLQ
# Assays:
# Assay in all cases: peptide microarray binding signal (635 nm), min-max normalized on array (fraction of array maximum); higher = stronger binding
# Details in all cases: peptide region: H3 30-42
# [1] = biological target: T1, HaloTag-ATRX ADD domain (163-292)
# How it was run: (§1)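 Arrays carried histone 13-mer peptide–cellulose conjugates printed in triplicate on nitrocellulose alongside a Cy3 tracer. After overnight blocking at 4°C, they were incubated for 1 h at 4°C with biotin-labelled HaloTag reader fusions (10 nM to 1 μM) plus streptavidin-Alexa Fluor 647, or with rabbit histone antibodies (1:10,000 to 1:2,000) plus anti-rabbit Alexa 647. Scanning on an Axon GenePix 4000B used 635 nm for signal and 532 nm for misprints. The binding signal reported is each triplicate's mean spot intensity after per-library min-max scaling.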
# [2] = biological target: HaloTag-ING2 PHD (mouse Ing2 200-280)
# How it was run: as §1
# [3] = biological target: anti-H3K4me3 antibody ab8580
# How it was run: as §1
# [4] = biological target: anti-H3K9me3 antibody ab8898
# How it was run: as §1
# [5] = peptide modifications: H3K36me2 H3K37me1, binder concentration: 1:2,000 dilution
# [6] = peptide modifications: H3K36me2 H3K37me1, binder concentration: 1:10,000 dilution
# [7] = peptide modifications: H3K37ac, binder concentration: 1:2,000 dilution
# [8] = peptide modifications: H3K37ac, binder concentration: 1:10,000 dilution
# [9] = peptide modifications: H3T32ph H3K36me2, binder concentration: 1:2,000 dilution
# [10] = peptide modifications: H3T32ph H3K36me2, binder concentration: 1:10,000 dilution
# [11] = peptide modifications: H3K36me3 H3K37ac, binder concentration: 1:2,000 dilution
# [12] = peptide modifications: H3K36me3 H3K37ac, binder concentration: 1:10,000 dilution
# [13] = peptide modifications: H3K36me1 H3K37me2, binder concentration: 1:2,000 dilution
# [14] = peptide modifications: H3K36me1 H3K37me2, binder concentration: 1:10,000 dilution
# [15] = peptide modifications: H3K37me1, binder concentration: 1:2,000 dilution
# [16] = peptide modifications: H3K37me1, binder concentration: 1:10,000 dilution
# [17] = peptide modifications: H3T32ph, binder concentration: 1:2,000 dilution
# [18] = peptide modifications: H3T32ph, binder concentration: 1:10,000 dilution
# [19] = peptide modifications: H3K36me2, binder concentration: 1:2,000 dilution
# [20] = peptide modifications: H3K36me2, binder concentration: 1:10,000 dilution
# [21] = peptide modifications: H3K36me3, binder concentration: 1:2,000 dilution
# [22] = peptide modifications: H3K36me3, binder concentration: 1:10,000 dilution
# [23] = peptide modifications: H3K37me3, binder concentration: 1:2,000 dilution
# [24] = peptide modifications: H3K37me3, binder concentration: 1:10,000 dilution
binder,measurement,setting,value
PATGGVKKPHRYR [H3 30-42 P A T G G V Kme2 Kme P H R Y R],peptide microarray binding signal,"[1]; peptide modifications: H3K36me2 H3K37me1, binder concentration: 50 nM",0.00476 ± 8.1e-05
same,peptide microarray binding signal,"[1]; peptide modifications: H3K36me2 H3K37me1, binder concentration: 500 nM",0.0141 ± 0.0045
same,peptide microarray binding signal,"[2]; peptide modifications: H3K36me2 H3K37me1, binder concentration: 10 nM",0.00913 ± 0.0015
same,peptide microarray binding signal,"[2]; peptide modifications: H3K36me2 H3K37me1, binder concentration: 100 nM",0.00376 ± 0.0011
same,peptide microarray binding signal,[3]; [5],0.000774 ± 0.00022
same,peptide microarray binding signal,[3]; [6],0.00622 ± 0.002
same,peptide microarray binding signal,[4]; [5],0.00214 ± 0.00062
same,peptide microarray binding signal,[4]; [6],0.00208 ± 0.00019
PATGGVKKPHRYR [H3 30-42 P A T G G V K Kac P H R Y R],peptide microarray binding signal,"[1]; peptide modifications: H3K37ac, binder concentration: 50 nM",0.00991 ± 0.00064
same,peptide microarray binding signal,"[1]; peptide modifications: H3K37ac, binder concentration: 500 nM",0.0214 ± 0.0021
same,peptide microarray binding signal,"[2]; peptide modifications: H3K37ac, binder concentration: 10 nM",0.0263 ± 0.00079
same,peptide microarray binding signal,"[2]; peptide modifications: H3K37ac, binder concentration: 100 nM",0.0376 ± 0.0021
same,peptide microarray binding signal,[3]; [7],0.0146 ± 0.0013
same,peptide microarray binding signal,[3]; [8],0.014 ± 0.00079
same,peptide microarray binding signal,[4]; [7],0.0131 ± 0.00032
same,peptide microarray binding signal,[4]; [8],0.00663 ± 0.00069
PATGGVKKPHRYR [H3 30-42 P A Tph G G V Kme2 K P H R Y R],peptide microarray binding signal,"[1]; peptide modifications: H3T32ph H3K36me2, binder concentration: 50 nM",0.00313 ± 0.0002
same,peptide microarray binding signal,"[1]; peptide modifications: H3T32ph H3K36me2, binder concentration: 500 nM",0.00695 ± 0.00032
same,peptide microarray binding signal,"[2]; peptide modifications: H3T32ph H3K36me2, binder concentration: 10 nM",0.0113 ± 0.00095
same,peptide microarray binding signal,"[2]; peptide modifications: H3T32ph H3K36me2, binder concentration: 100 nM",0.0184 ± 0.00072
same,peptide microarray binding signal,[3]; [9],0.00266 ± 8.2e-05
same,peptide microarray binding signal,[3]; [10],0.00262 ± 0.00017
same,peptide microarray binding signal,[4]; [9],0.00142 ± 7.1e-05
same,peptide microarray binding signal,[4]; [10],0.00127 ± 1.3e-05
PATGGVKKPHRYR [H3 30-42 P A T G G V Kme3 Kac P H R Y R],peptide microarray binding signal,"[1]; peptide modifications: H3K36me3 H3K37ac, binder concentration: 50 nM",0.00197 ± 6.4e-05
same,peptide microarray binding signal,"[1]; peptide modifications: H3K36me3 H3K37ac, binder concentration: 500 nM",0.00643 ± 0.0006
same,peptide microarray binding signal,"[2]; peptide modifications: H3K36me3 H3K37ac, binder concentration: 10 nM",0.00603 ± 7.6e-05
same,peptide microarray binding signal,"[2]; peptide modifications: H3K36me3 H3K37ac, binder concentration: 100 nM",0.00128 ± 0.00011
same,peptide microarray binding signal,[3]; [11],0.000566 ± 6.2e-05
same,peptide microarray binding signal,[3]; [12],0.00856 ± 0.0042
same,peptide microarray binding signal,[4]; [11],0.0143 ± 0.0012
same,peptide microarray binding signal,[4]; [12],0.00617 ± 0.0014
PATGGVKKPHRYR [H3 30-42 P A T G G V Kme Kme2 P H R Y R],peptide microarray binding signal,"[1]; peptide modifications: H3K36me1 H3K37me2, binder concentration: 50 nM",0.00241 ± 8.1e-05
same,peptide microarray binding signal,"[1]; peptide modifications: H3K36me1 H3K37me2, binder concentration: 500 nM",0.00529 ± 0.00037
same,peptide microarray binding signal,"[2]; peptide modifications: H3K36me1 H3K37me2, binder concentration: 10 nM",0.00442 ± 0.00037
same,peptide microarray binding signal,"[2]; peptide modifications: H3K36me1 H3K37me2, binder concentration: 100 nM",0.00709 ± 0.0016
same,peptide microarray binding signal,[3]; [13],0.000245 ± 5.2e-06
same,peptide microarray binding signal,[3]; [14],0.000571 ± 1.1e-05
same,peptide microarray binding signal,[4]; [13],0.00337 ± 0.0001
same,peptide microarray binding signal,[4]; [14],0.000865 ± 2.4e-05
PATGGVKKPHRYR [H3 30-42 P A T G G V K Kme P H R Y R],peptide microarray binding signal,"[1]; peptide modifications: H3K37me1, binder concentration: 50 nM",0.0106 ± 0.00056
same,peptide microarray binding signal,"[1]; peptide modifications: H3K37me1, binder concentration: 500 nM",0.0245 ± 0.0059
same,peptide microarray binding signal,"[2]; peptide modifications: H3K37me1, binder concentration: 10 nM",0.0491 ± 0.0011
same,peptide microarray binding signal,"[2]; peptide modifications: H3K37me1, binder concentration: 100 nM",0.0698 ± 0.0049
same,peptide microarray binding signal,[3]; [15],0.0068 ± 0.00068
same,peptide microarray binding signal,[3]; [16],0.00765 ± 0.00036
same,peptide microarray binding signal,[4]; [15],0.00234 ± 4.8e-05
same,peptide microarray binding signal,[4]; [16],0.00225 ± 5.4e-05
PATGGVKKPHRYR [H3 30-42 P A Tph G G V K K P H R Y R],peptide microarray binding signal,"[1]; peptide modifications: H3T32ph, binder concentration: 50 nM",0.004984 ± 4.8e-05
same,peptide microarray binding signal,"[1]; peptide modifications: H3T32ph, binder concentration: 500 nM",0.0106 ± 0.00088
same,peptide microarray binding signal,"[2]; peptide modifications: H3T32ph, binder concentration: 10 nM",0.00812 ± 0.00079
same,peptide microarray binding signal,"[2]; peptide modifications: H3T32ph, binder concentration: 100 nM",0.0157 ± 0.0015
same,peptide microarray binding signal,[3]; [17],0.00115 ± 3.8e-05
same,peptide microarray binding signal,[3]; [18],0.001484 ± 1.4e-05
same,peptide microarray binding signal,[4]; [17],0.000574 ± 2.6e-05
same,peptide microarray binding signal,[4]; [18],0.0011 ± 1.1e-05
PATGGVKKPHRYR [H3 30-42 P A T G G V Kme2 K P H R Y R],peptide microarray binding signal,"[1]; peptide modifications: H3K36me2, binder concentration: 50 nM",0.00417 ± 0.0002
same,peptide microarray binding signal,"[1]; peptide modifications: H3K36me2, binder concentration: 500 nM",0.00919 ± 0.00057
same,peptide microarray binding signal,"[2]; peptide modifications: H3K36me2, binder concentration: 10 nM",0.0135 ± 0.0016
same,peptide microarray binding signal,"[2]; peptide modifications: H3K36me2, binder concentration: 100 nM",0.0203 ± 0.0023
same,peptide microarray binding signal,[3]; [19],0.0031 ± 0.00053
same,peptide microarray binding signal,[3]; [20],0.00377 ± 0.00013
same,peptide microarray binding signal,[4]; [19],0.00305 ± 0.00012
same,peptide microarray binding signal,[4]; [20],0.00271 ± 7.1e-05
PATGGVKKPHRYR [H3 30-42 P A T G G V Kme3 K P H R Y R],peptide microarray binding signal,"[1]; peptide modifications: H3K36me3, binder concentration: 50 nM",0.00574 ± 0.00018
same,peptide microarray binding signal,"[1]; peptide modifications: H3K36me3, binder concentration: 500 nM",0.007429 ± 7.1e-05
same,peptide microarray binding signal,"[2]; peptide modifications: H3K36me3, binder concentration: 10 nM",0.0195 ± 0.00025
same,peptide microarray binding signal,"[2]; peptide modifications: H3K36me3, binder concentration: 100 nM",0.02445 ± 0.00017
same,peptide microarray binding signal,[3]; [21],0.00383 ± 0.00027
same,peptide microarray binding signal,[3]; [22],0.00468 ± 0.00012
same,peptide microarray binding signal,[4]; [21],0.0031 ± 0.00028
same,peptide microarray binding signal,[4]; [22],0.00219
PATGGVKKPHRYR [H3 30-42 P A T G G V K Kme3 P H R Y R],peptide microarray binding signal,"[1]; peptide modifications: H3K37me3, binder concentration: 50 nM",0.00621 ± 0.00029
same,peptide microarray binding signal,"[1]; peptide modifications: H3K37me3, binder concentration: 500 nM",0.00781 ± 0.00023
same,peptide microarray binding signal,"[2]; peptide modifications: H3K37me3, binder concentration: 10 nM",0.00949 ± 0.00038
same,peptide microarray binding signal,"[2]; peptide modifications: H3K37me3, binder concentration: 100 nM",0.0356 ± 0.036
same,peptide microarray binding signal,[3]; [23],0.00183 ± 9e-05
same,peptide microarray binding signal,[3]; [24],0.00234 ± 4.2e-05
same,peptide microarray binding signal,[4]; [23],0.00216 ± 0.00026
same,peptide microarray binding signal,[4]; [24],0.00185 ± 5.2e-05
